Screens (PubChem BioAssay)
The list is a sample of the results.
aSyn 5UTR act: Activators working through SNCA 5'UTR binding (MLPCN) | alpha-synuclein 5'UTR reporter, activators screen | activity score, % (tested at 7.5 µM), hits read low | 300,000 tested, 7.1% active; in the data active = activity score below about -60%
Hits are given with their value.

COC(=O)CN1C(=O)S/C(=C/c2cc(C)n(C)c2C)C1=O was read as aSyn 5UTR act -167.
O=C(Nc1nnc(S(=O)(=O)N2CCN(c3ccc(F)cc3)CC2)s1)c1ccccc1 was read as aSyn 5UTR act -63.
Screening Cc1onc(-c2c(Cl)cccc2Cl)c1C(=O)Nc1nc(C(C)(C)C)cs1 returned aSyn 5UTR act inactive.
For COc1ccc(-c2cc(C(=O)Nc3ccc(C)cc3)no2)cc1 the results were aSyn 5UTR act -71.
Screening Cc1cnc(NC(=O)CCc2ccccc2)s1 returned aSyn 5UTR act -383.
`Brc1ccc(Nc2nc(-c3cccnc3)cs2)cc1` gave aSyn 5UTR act -161.1.
For O=C(Nc1ccccc1F)c1ccc2nc(N3C(=O)CCC3=O)sc2c1 the results were aSyn 5UTR act -117.
Screening COc1cc(C(=O)Nc2ccc3c(c2)nc(C)n3C)cc(OC)c1OC returned aSyn 5UTR act -92.
For O=c1c2ccccc2oc2cc(C#CC3(O)CCCCC3)ccc12 the results were aSyn 5UTR act inactive.
`CCc1ccc(OCC(=O)O/N=C(\N)c2cccnc2)cc1` gave aSyn 5UTR act -82.7.
`CCCCN(CC)CCNC(=O)c1cc2c(-c3ccccc3F)nn(C)c2s1` gave aSyn 5UTR act -75.
For COc1cc(C(=O)N/N=C(\C)c2ccccn2)cc(OC)c1OC the results were aSyn 5UTR act inactive.
Oc1ccccc1C1NN=C(c2ccccc2)S1 (stereo unspecified) was read as aSyn 5UTR act -80.
Cc1cccc(OCCn2c(=O)oc3ccc(C)cc32)c1 was read as aSyn 5UTR act -110.4.
For COc1ccc2c(c1)[nH]c1c(=O)n(Cc3ccco3)cnc12 the results were aSyn 5UTR act -65.
`O=C(Nc1ccc(F)cc1)Nc1csc2ccccc12` gave aSyn 5UTR act -87.
For CC(C)OCCCNc1ncnc2c1[nH]c1ccccc12 the results were aSyn 5UTR act -178.
Screening O=C(Nc1cccc(O)c1)c1noc2c1CCCCC2 returned aSyn 5UTR act inactive.
For COC(=O)c1ccc(CSc2nc3ccccc3s2)o1 the results were aSyn 5UTR act -83.2.
`COc1ccc(N(/N=C2\Sc3ccccc3C2=O)C(C)=O)cc1` gave aSyn 5UTR act -143.
Screening O=C(Nc1ccc2ccccc2c1)c1onc2c1CCCC2 returned aSyn 5UTR act -71.
For Cc1ccc2cc3cc(C(=O)NC4CCCCC4)oc3nc2c1 the results were aSyn 5UTR act -152.7.
Screening Clc1nc2ccccc2cc1-c1nnn(-c2ccccc2)n1 returned aSyn 5UTR act -160.
`COc1ccc(-c2csc(Nc3cc(C)ccn3)n2)cc1C` gave aSyn 5UTR act -155.
COC(=O)c1cccc(CSc2nc3ccccc3[nH]2)c1 was read as aSyn 5UTR act -72.
`COc1cccc(/C=N/n2c(=O)[nH]c3ccccc32)c1OC` gave aSyn 5UTR act -164.
For O=C(Nc1ccccc1)Nc1ccc2ccccc2c1 the results were aSyn 5UTR act -141.
For CC(=O)c1ccc(NC(=O)c2ccc3snnc3c2)cc1 the results were aSyn 5UTR act -118.6.
Screening O=C(Nc1nc2ccc(F)cc2s1)C1CCCO1 (stereo unspecified) returned aSyn 5UTR act -145.2.
CC(=O)CCSc1ncnc2sc(-c3ccccc3)cc12 was read as aSyn 5UTR act -174.
`O=C(COC(=O)c1cccs1)Nc1nc(-c2ccccc2)cs1` gave aSyn 5UTR act -90.
`O=C(COc1ccccc1)Nc1ccc(NC(=O)c2ccco2)cc1` gave aSyn 5UTR act -65.
COc1cccc(/C=N/Nc2c(Cl)cncc2Cl)c1O was read as aSyn 5UTR act -119.9.
`c1ccc(CN2CCN(c3nc4ccccc4s3)CC2)cc1` gave aSyn 5UTR act -149.9.
For O=C1/C(=C/C=C/c2ccco2)SC(=S)N1c1ccc(O)cc1 the results were aSyn 5UTR act -78.2.
`O=C(Nc1nc(=O)c2ccccc2s1)c1ccc(Cl)cc1` gave aSyn 5UTR act -140.
COc1cccc(C(=O)/C=C2\Sc3ccccc3N2C)c1 was read as aSyn 5UTR act -131.
COc1ccc(N(CC(=O)Nc2cc(Cl)ccc2C)S(=O)(=O)c2c(C)noc2C)cc1 was read as aSyn 5UTR act inactive.
For Cc1cc(C)c2c(N)c(C(=O)N/N=C/c3ccccc3)sc2n1 the results were aSyn 5UTR act -107.8.
For O=C(Nc1ccc([N+](=O)[O-])cc1)c1ccccc1 the results were aSyn 5UTR act -122.
For c1ccc(-c2cnnc(N3CCCCC3)n2)cc1 the results were aSyn 5UTR act -140.
`CCc1nc(-c2cc3ccc(C)cc3[nH]c2=O)no1` gave aSyn 5UTR act -84.3.
Screening Cc1ccc(/C=N/N2CCOCC2)s1 returned aSyn 5UTR act -101.
For CCOc1ccc(OCCn2nnc3ccccc3c2=O)cc1 the results were aSyn 5UTR act -121.
`O=C(Nc1ccccc1)N1CCc2ccccc21` gave aSyn 5UTR act -117.
COc1ccc(CN=C2NN=C(c3ccccc3)CS2)cc1 was read as aSyn 5UTR act -114.
Cc1c(C(=O)N(C)c2ccc(Cl)cc2)cnn1-c1ccccc1 was read as aSyn 5UTR act -64.0.
Screening Oc1c(Br)cc(C=Nc2ccc3nc(-c4ccccc4)[nH]c3c2)c(O)c1Br returned aSyn 5UTR act -124.
Screening CC1CCC(C(C)C)C(OC(=O)Cn2c(-c3ccc(Cl)cc3)[n+](C)c3ccccc32)C1 (stereo unspecified) returned aSyn 5UTR act inactive.
For Cc1ccc(NC(=O)C2=C(O)CCn3c2nc2ccccc23)cc1 the results were aSyn 5UTR act -131.
For COc1ccc2oc(=N)c(C(=O)Nc3ccc(F)cc3)cc2c1 the results were aSyn 5UTR act -97.0.
COc1ccc(/C=C/c2n[nH]c(=O)c(C#N)c2C)cc1 was read as aSyn 5UTR act -71.
S=C(NC1CCCCC1)c1ccc2c(c1)OCO2 was read as aSyn 5UTR act -65.
For Cc1nnc(SCC(=O)Nc2nsc(-c3ccc(C(C)(C)C)cc3)n2)s1 the results were aSyn 5UTR act -70.
For O=C(Nc1ccc(Br)cc1)c1cc2ccccn2n1 the results were aSyn 5UTR act -117.
CC(=O)N1N=C(c2ccccc2)CC1c1cn(C)c2ccccc12 (stereo unspecified) was read as aSyn 5UTR act -117.
Screening CCCc1cc(C(=O)Nc2cc(C)ccc2O)no1 returned aSyn 5UTR act -250.
`COc1ccc2nc(-c3ccc(Cl)cc3)cc(C(=O)O)c2c1` gave aSyn 5UTR act -72.
For CC(C)CCSc1nc2ccccc2[nH]1 the results were aSyn 5UTR act -107.
For O=C(O)c1ccc(N/N=C/c2ccc(F)c(F)c2)cc1 the results were aSyn 5UTR act -73.
`NNC(=O)c1nn(-c2ccccc2)cc1O` gave aSyn 5UTR act inactive.
CSc1cccc(NC(=O)/C=C/c2ccccc2)c1 was read as aSyn 5UTR act -226.
COc1ccccc1NC(=O)C(=O)/C=C(\O)c1ccccc1 was read as aSyn 5UTR act -131.
CC(C)(C)C(=O)Nc1ccc2oc(-c3cc(F)c(F)cc3Cl)nc2c1 was read as aSyn 5UTR act -251.9.
COC(=O)C(Cc1ccc(OC(=O)c2ccc(C(F)(F)F)cc2)cc1)N1Cc2ccccc2C1=O (stereo unspecified) was read as aSyn 5UTR act -137.
